{"source": "paper PMC6925144", "about": "“A prospective compound screening contest identified broader inhibitors for Sirtuin 1” (Scientific Reports, 2019)", "note": "Whole data set: some 3,200 compounds, median “TSA(with NAD+) / Primary screening (TSA) / delta Tm (K)” near -0.04, cut for the highest 2% near 0.37. The entries come from a sample that favours the highest values as a whole.", "data": [{"molecular_target": "NAD-dependent deacetylase Sirtuin 1 (human, UniProt Q96EB6)", "sequence (Q96EB6 2-747 limits assumed)": "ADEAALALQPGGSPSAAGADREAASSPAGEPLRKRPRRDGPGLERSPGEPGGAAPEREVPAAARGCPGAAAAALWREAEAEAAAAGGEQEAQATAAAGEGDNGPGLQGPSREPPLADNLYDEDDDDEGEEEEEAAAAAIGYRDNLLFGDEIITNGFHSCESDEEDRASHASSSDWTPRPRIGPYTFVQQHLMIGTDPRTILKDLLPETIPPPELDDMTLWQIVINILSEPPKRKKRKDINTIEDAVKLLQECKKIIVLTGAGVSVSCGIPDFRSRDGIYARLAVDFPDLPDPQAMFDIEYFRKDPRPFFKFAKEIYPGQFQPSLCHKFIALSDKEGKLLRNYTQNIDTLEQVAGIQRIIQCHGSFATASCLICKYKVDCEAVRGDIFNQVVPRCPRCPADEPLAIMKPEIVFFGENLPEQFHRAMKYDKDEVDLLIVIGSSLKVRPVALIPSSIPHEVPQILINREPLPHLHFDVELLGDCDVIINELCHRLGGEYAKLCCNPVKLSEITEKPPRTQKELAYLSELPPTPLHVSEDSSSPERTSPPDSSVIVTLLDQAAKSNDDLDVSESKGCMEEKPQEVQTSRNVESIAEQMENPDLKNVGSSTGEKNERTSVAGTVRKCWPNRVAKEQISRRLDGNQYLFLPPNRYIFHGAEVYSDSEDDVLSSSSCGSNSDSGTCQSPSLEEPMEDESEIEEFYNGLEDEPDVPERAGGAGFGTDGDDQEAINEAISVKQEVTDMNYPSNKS", "assay": "primary screen, delta tm", "parameters": "single well (n = 1, as 'the same TSA')", "conditions": "10 µM", "units": {"TSA(with NAD+) / Primary screening (TSA) / delta Tm (K)": "K"}, "values": [{"smiles": "NC(=O)c1cc(C2CCCN(c3nccc(-n4cccn4)n3)C2)n[nH]1", "note": "(centres unmarked)", "TSA(with NAD+) / Primary screening (TSA) / delta Tm (K)": 0.05}, {"smiles": "CN(c1ccccc1)S(=O)(=O)c1cccc(NCC(=O)Nc2ccc(Br)cc2)c1", "TSA(with NAD+) / Primary screening (TSA) / delta Tm (K)": -0.01}, {"smiles": "CN(C)c1ccc(S(N)(=O)=O)cc1N", "TSA(with NAD+) / Primary screening (TSA) / delta Tm (K)": -0.04}, {"smiles": "Cc1ccc(N(C)S(=O)(=O)c2cccc(C(=O)Nc3cccc(C(=O)NC4CC4)c3)c2)cc1", "TSA(with NAD+) / Primary screening (TSA) / delta Tm (K)": -0.03}, {"smiles": "NC(=O)C1CN(c2nc(C3CC3)nc3sc4c(c23)CCCC4)CCO1", "note": "(centres unmarked)", "TSA(with NAD+) / Primary screening (TSA) / delta Tm (K)": -0.19}, {"smiles": "NC(=O)C1CCN(c2ncnc3sc4c(c23)CCCCC4)CC1", "TSA(with NAD+) / Primary screening (TSA) / delta Tm (K)": 0.26}, {"smiles": "COCC(C)N", "note": "(centres unmarked)", "TSA(with NAD+) / Primary screening (TSA) / delta Tm (K)": -0.04}, {"smiles": "Cc1nc(-c2ccc(CCNC(=O)c3ccc(NC(=O)c4cccs4)cc3)s2)cs1", "TSA(with NAD+) / Primary screening (TSA) / delta Tm (K)": 0.58}, {"smiles": "CCc1cc2c(N3CCN(Cc4ccc5c(c4)OCO5)CC3)nc(C)nc2s1", "TSA(with NAD+) / Primary screening (TSA) / delta Tm (K)": -0.04}, {"smiles": "O=C1NC(=S)NC(=O)C1=Cc1cn(-c2ccccc2)nc1-c1cc2ccccc2o1", "TSA(with NAD+) / Primary screening (TSA) / delta Tm (K)": 0.56}, {"smiles": "Cc1ccc(OCc2nc3ccccc3n2Cc2ccccc2)cc1", "TSA(with NAD+) / Primary screening (TSA) / delta Tm (K)": -0.21}, {"smiles": "CCNC(=O)NCc1ccc(NC(=O)Cc2cn(CC)c3ccccc23)cc1", "TSA(with NAD+) / Primary screening (TSA) / delta Tm (K)": 0.09}, {"smiles": "O=C(COC(=O)c1cccc(NS(=O)(=O)/C=C/c2ccccc2)c1)NC12CC3CC(CC(C3)C1)C2", "TSA(with NAD+) / Primary screening (TSA) / delta Tm (K)": -0.01}, {"smiles": "COc1ccc(NC(=O)CC23CC4CC(C2)CC(CC(=O)Nc2ccc(OC)cc2)(C4)C3)cc1", "TSA(with NAD+) / Primary screening (TSA) / delta Tm (K)": -0.11}, {"smiles": "O=C(CCc1nc2ccccc2c(=O)[nH]1)Nc1ccc(N2CCN(Cc3ccccc3)CC2)cc1", "TSA(with NAD+) / Primary screening (TSA) / delta Tm (K)": 0.03}, {"smiles": "N#CCCC(C#N)CN1CCC(CCc2ccc(O)cc2)CC1", "note": "(centres unmarked)", "TSA(with NAD+) / Primary screening (TSA) / delta Tm (K)": -0.14}, {"smiles": "CC1(c2cccc(NC(=O)c3ccc4c(c3)CCC4)c2)NC(=O)NC1=O", "note": "(centres unmarked)", "TSA(with NAD+) / Primary screening (TSA) / delta Tm (K)": -0.13}, {"smiles": "O=C(Nc1cccc(S(=O)(=O)N2CCOCC2)c1)c1cc(-c2ccccc2)nn1-c1ccccc1", "TSA(with NAD+) / Primary screening (TSA) / delta Tm (K)": -0.04}, {"smiles": "NC(=O)C1CCN(c2nc(-c3cccnc3)nc3sc4c(c23)CCCC4)CC1", "TSA(with NAD+) / Primary screening (TSA) / delta Tm (K)": 0.48}, {"smiles": "O=C(O)c1cnc2c(c1)c(=O)[nH]c(=O)n2Cc1ccccc1", "TSA(with NAD+) / Primary screening (TSA) / delta Tm (K)": -0.13}, {"smiles": "CC1CCCN(CCCNC(=O)CCc2cc3ccccc3[nH]c2=O)C1", "note": "(centres unmarked)", "TSA(with NAD+) / Primary screening (TSA) / delta Tm (K)": 0.11}, {"smiles": "Cc1ccc(C23CC4CC(CC(C(=O)OCC(N)=O)(C4)C2)C3)cc1C", "TSA(with NAD+) / Primary screening (TSA) / delta Tm (K)": -0.16}, {"smiles": "O=C1/C(=C/c2cnn(-c3ccccc3)c2)Oc2cc(O)ccc21", "TSA(with NAD+) / Primary screening (TSA) / delta Tm (K)": 0.99}, {"smiles": "Cc1ccc(S(=O)(=O)N2CCCCC2)cc1NC(=O)COC(=O)c1ccccc1SCC(=O)N1CCCC1", "TSA(with NAD+) / Primary screening (TSA) / delta Tm (K)": -0.01}, {"smiles": "Cc1ccc(N(C)S(=O)(=O)c2cccc(C(=O)Nc3ccc(C(N)=O)cc3)c2)cc1", "TSA(with NAD+) / Primary screening (TSA) / delta Tm (K)": 0.46}, {"smiles": "COc1ccc(-c2cc(NC(=O)CCNC(=O)c3ccc(Cl)cc3)ccc2OC(F)F)cc1", "TSA(with NAD+) / Primary screening (TSA) / delta Tm (K)": 0.45}, {"smiles": "COC1CCCC1NC(=O)Cc1sc(S)nc1C", "note": "(centres unmarked)", "TSA(with NAD+) / Primary screening (TSA) / delta Tm (K)": -0.26}, {"smiles": "COc1ccccc1C1C(C(=O)/C=C/c2ccco2)=C(O)C(=O)N1CCCN1CCOCC1", "note": "(centres unmarked)", "TSA(with NAD+) / Primary screening (TSA) / delta Tm (K)": -0.18}, {"smiles": "CCCNc1nnc(S)s1", "TSA(with NAD+) / Primary screening (TSA) / delta Tm (K)": -0.33}, {"smiles": "O=C(Nc1ccc2c3c(cccc13)CC2)N1CCC(n2cncn2)CC1", "TSA(with NAD+) / Primary screening (TSA) / delta Tm (K)": -0.08}, {"smiles": "CNC(=O)CCNc1ccc2nnc(C(F)(F)F)n2n1", "TSA(with NAD+) / Primary screening (TSA) / delta Tm (K)": 0.08}, {"smiles": "Cc1ccc(C(=O)Nc2ccc(N3CCN(Cc4ccccc4)CC3)cc2)cc1NC(=O)c1ccco1", "TSA(with NAD+) / Primary screening (TSA) / delta Tm (K)": 0.12}, {"smiles": "COc1ccc(N(C)S(=O)(=O)c2cccc(C(=O)Nc3ccc(OC)c(OC)c3)c2)cc1", "TSA(with NAD+) / Primary screening (TSA) / delta Tm (K)": -0.04}, {"smiles": "CC(=O)N1N=C(c2ccc(O)cc2)CC1c1ccccc1", "note": "(centres unmarked)", "TSA(with NAD+) / Primary screening (TSA) / delta Tm (K)": 0.36}, {"smiles": "Cc1cccc(NS(=O)(=O)c2cccc(C(=O)OCC(=O)NC(=O)NC34CC5CC(CC(C5)C3)C4)c2)c1", "TSA(with NAD+) / Primary screening (TSA) / delta Tm (K)": 0.46}, {"smiles": "Cc1cc(C=C2C(=O)NC(=S)NC2=O)c(C)n1-c1cccc(C(F)(F)F)c1", "TSA(with NAD+) / Primary screening (TSA) / delta Tm (K)": -0.73}, {"smiles": "O=C1NC(=S)N/C1=C\\c1ccccc1OCc1ccc(C(=O)O)cc1", "TSA(with NAD+) / Primary screening (TSA) / delta Tm (K)": 0.23}, {"smiles": "Cc1cccc(-n2ccnc2SCC(=O)Nc2ccc(S(=O)(=O)Nc3nccs3)cc2)c1C", "TSA(with NAD+) / Primary screening (TSA) / delta Tm (K)": 0.13}]}]}
